Activity calls are given as the source filed them. How the source made its calls: active means hit-call score of the fitted dose curve at least 0.9, where 1 is the maximum; inactive means score below 0.9.
Tests used:
[1] = ATG_Ets_CIS: Attagene CIS-FACTORIAL HepG2 Assay for human Erythroblast Transformation Specific (ETS) (AID 2282941); details: HepG2 ETS cis-reporter transcription, actives raise or lower the signal
How it was run: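 Cis-regulated reporter mRNA induction in HepG2 (transient transfection), 24 h exposure, RT-PCR plus capillary electrophoresis detection; DMSO serves as negative control and baseline.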

[2] = target: Hepatocyte nuclear factor 3-beta (Homo sapiens) (UniProt Q9Y261); assay: ATG_FoxA2_CIS: Attagene CIS-FACTORIAL HepG2 Assay for human Forkhead box A2 (FOXA2) (AID 2282942); details: HepG2 cis-reporter transcription factor activity, 24 h; actives raise or lower the signal
How it was run: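 HepG2 cells transiently transfected with multiple cis-regulated reporter transcription units, dosed for 24 h. Reporter mRNA measured by RT-PCR, 6-FAM labelling, HpaI digestion and capillary electrophoresis; bidirectional fitting against DMSO baseline.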

[3] = ATG_GATA_CIS: Attagene CIS-FACTORIAL HepG2 Assay for human GATA Binding Protein (AID 2282944); details: HepG2 GATA cis-element reporter, Attagene multiplex mRNA; actives raise or lower the signal
How it was run: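 Read-out: fluorescent reporter mRNA fragments resolved by capillary electrophoresis after RT-PCR. Human liver HepG2 cells carried transiently transfected cis-regulated reporter constructs; chemicals incubated 24 h; gain or loss of signal fitted relative to DMSO.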

[4] = ATG_GLI_CIS: Attagene CIS-FACTORIAL HepG2 Assay for human Zinc Finger Protein GLI1 (AID 2282945); details: HepG2, Attagene cis-factorial reporter mRNA, GLI element; actives raise or lower the signal
How it was run: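 Transiently transfected HepG2 cells report endogenous transcription factor activity via cis-element-driven reporter units. After 24 h compound exposure, reporter mRNA was measured by RT-PCR with capillary electrophoresis; bidirectional fitting against DMSO baseline.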

[5] = ATG_GRE_CIS: Attagene CIS-FACTORIAL HepG2 Assay for human Glucocorticoid Response Elements (GRE) (AID 2282947); details: HepG2 GRE cis-reporter, Attagene multiplex mRNA; actives raise or lower the signal
How it was run: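 Fluorescence intensity of reporter-specific cDNA fragments, separated by capillary electrophoresis, provides the signal. Constructs carry cis-regulating promoters in transiently transfected HepG2 liver cells; 24 h incubation; fitting is bidirectional against DMSO.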

[6] = ATG_ISRE_CIS: Attagene CIS-FACTORIAL HepG2 Assay for human Interferon Regulatory Factor 1 (IRF1) binding to an Interferon-Stimulated Response Element (ISRE) (AID 2282948); details: HepG2 ISRE cis-reporter (Attagene), mRNA transcription readout; actives raise or lower the signal
How it was run: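 Multiplexed mRNA reporter readout in human liver HepG2 cells: cis-element-driven reporters transfected, compound added for 24 h, transcripts amplified, fluorescently labelled and sized by capillary electrophoresis; curve fitting bidirectional against DMSO.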

[7] = ATG_M_32_CIS: Attagene CIS-FACTORIAL HepG2 Assay for M32 Transcription Factor (Internal Marker) (AID 2282949); details: HepG2 Attagene cis-factorial M32 reporter, mRNA; actives raise or lower the signal;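 further: background control marker of the multiplexed CIS panel rather than a real target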
How it was run: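 HepG2 human liver cells transiently transfected with cis-promoter-driven multiple reporter transcription units, dosed 24 h. Reporter mRNA quantified by RT-PCR, FAM-labelled primer extension, HpaI digest and capillary electrophoresis; bidirectional fit versus DMSO baseline.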

[8] = ATG_M_06_CIS: Attagene CIS-FACTORIAL HepG2 Assay for M06 Transcription Factor (Internal Marker) (AID 2282950); details: HepG2 Attagene CIS-FACTORIAL M06 internal marker reporter; actives raise or lower the signal
How it was run: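 Terse: HepG2, transient MRTU transfection (FuGene 6), 24 h dosing; total RNA, oligo(dT) RT, PCR, FAM label, HpaI cut, capillary electrophoresis; bidirectional fit vs DMSO baseline; background-control endpoint.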

[9] = target: Hypoxia-inducible factor 1-alpha (Homo sapiens) (UniProt Q16665); assay: ATG_HIF1a_CIS: Attagene CIS-FACTORIAL HepG2 Assay for human Hypoxia Inducible Factor 1 (HIF1A) (AID 2282951); details: HepG2 Attagene cis-factorial HIF1a reporter transcription; actives raise or lower the signal
How it was run: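 HepG2 cells transiently transfected with multiplexed cis-promoter reporter units; reporter mRNA read 24 h after dosing by RT-PCR, 6-FAM primer-extension labelling, HpaI digestion and capillary electrophoresis. Bidirectional fit versus DMSO baseline.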

[10] = target: Hepatocyte nuclear factor 6 (Homo sapiens) (UniProt Q9UBC0); assay: ATG_HNF6_CIS: Attagene CIS-FACTORIAL HepG2 Assay for human Hepatocyte Nuclear Factor 6 (HNF6) (AID 2282952); details: HepG2 Attagene cis-factorial HNF6 reporter transcription; actives raise or lower the signal
How it was run: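 Endogenous factor activity read in transiently transfected HepG2 via promoter-regulated reporter transcripts. RNA harvested 24 h post-dosing, reverse-transcribed, PCR-amplified, FAM-labelled, HpaI-digested and resolved by capillary electrophoresis; fitted in both directions against DMSO.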

[11] = target: Heat shock factor protein 1 (Homo sapiens) (UniProt Q00613); assay: ATG_HSE_CIS: Attagene CIS-FACTORIAL HepG2 Assay for human Heat Shock Transcription Factor 1 (HSE) (AID 2282953); details: HepG2 HSE cis-reporter, Attagene RNA transcription; actives raise or lower the signal
How it was run: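 Read-out: fluorescence of reporter-specific RT-PCR fragments separated by capillary electrophoresis. HepG2 carrying transfected cis-element reporter units; 24 h dosing; activity fitted in both directions relative to DMSO baseline.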

[12] = ATG_MRE_CIS: Attagene CIS-FACTORIAL HepG2 Assay for human Metal Responsive Element (MRE) (AID 2282954); details: HepG2 MRE cis-reporter transcription, Attagene multiplex; actives raise or lower the signal
How it was run: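 Measured here is mRNA induction from an MRE cis-element reporter in HepG2 after 24 h, quantified by fluorescence of labelled RT-PCR products on capillary electrophoresis; gain- and loss-of-signal fits use DMSO as baseline.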

[13] = target: Paired box protein Pax-6 (Homo sapiens) (UniProt P26367); assay: ATG_Pax6_CIS: Attagene CIS-FACTORIAL HepG2 Assay for human Paired Box 6 (PAX6) (AID 2282956); details: HepG2 CIS-FACTORIAL PAX6 reporter transcription, RNA readout; actives raise or lower the signal
How it was run: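 Fluorescent RT-PCR products separated by capillary electrophoresis report PAX6-linked promoter mRNA in HepG2 cells 24 h post-dose. Curves fitted bidirectionally, DMSO as negative control.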

[14] = ATG_PXRE_CIS: Attagene CIS-FACTORIAL HepG2 Assay for human Pregnane X Receptor Element (PXRE) (AID 2282957); details: HepG2 Attagene CIS-FACTORIAL PXRE reporter, mRNA; actives raise or lower the signal
How it was run: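 Reporter transcripts under endogenous PXR-responsive cis-regulation quantified from total RNA of transfected HepG2 cells 24 h post-dosing, via RT-PCR with fluorescent primer extension and capillary electrophoresis. Gain or loss of signal fitted against DMSO baseline.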

[15] = ATG_PPRE_CIS: Attagene CIS-FACTORIAL HepG2 Assay for human Peroxisome Proliferator-activated Response Element (PPRE) (AID 2282958); details: HepG2 PPRE cis-element reporter, Attagene transcription factor profiling; actives raise or lower the signal
How it was run: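 HepG2 cells transiently transfected with multiplexed cis-element reporter units measure endogenous transcription factor activity. After 24 h compound exposure, reporter mRNA is quantified by RT-PCR, 6-FAM labeling, HpaI digestion and capillary electrophoresis; bidirectional fits are made against DMSO baseline.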

[16] = ATG_RORE_CIS: Attagene CIS-FACTORIAL HepG2 Assay for human RAR-related Orphan Receptor Element (RORE) (AID 2282959); details: HepG2 Attagene cis-factorial RORE reporter, mRNA; actives raise or lower the signal
How it was run: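 HepG2 cells transiently transfected with multiple cis-element reporter transcription units, exposed to chemical for 24 h. Reporter mRNA quantified by RT-PCR, 6-FAM primer-extension labeling, HpaI digestion and capillary electrophoresis; bidirectional fit versus DMSO baseline.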

[17] = target: Bile acid receptor (Homo sapiens) (UniProt Q96RI1); assay: ATG_IR1_CIS: Attagene CIS-FACTORIAL HepG2 Assay for human Nuclear Receptor Subfamily 1 Group H Member 4 (NR1H4), IR1 submotif (AID 2282946); details: IR1 reporter transcription, actives raise or lower the signal
How it was run: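 Fluorescence of capillary-separated, HpaI-digested RT-PCR reporter products gave IR1-element mRNA induction in HepG2 cells 24 h after dosing. Endogenous transcription factors drove the cis-regulated reporters; activity was fitted bidirectionally against DMSO.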

[18] = ATG_PBREM_CIS: Attagene CIS-FACTORIAL HepG2 Assay for human Phenobarbital-responsive Enhancer Module (PBREM) (AID 2282955); details: HepG2 PBREM cis-reporter, Attagene multiplexed transcription; actives raise or lower the signal
How it was run: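 HepG2 cells transiently transfected with multiple cis-regulated reporter transcription units; endogenous factor activity at the PBREM element measured as reporter mRNA 24 h after dosing, via RT-PCR and capillary electrophoresis of fluorescent fragments; bidirectional fitting versus DMSO.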

[19] = ATG_FoxO_CIS: Attagene CIS-FACTORIAL HepG2 Assay for human Forkhead box O (FoxO) (AID 2282943); details: HepG2 Attagene cis-reporter, FoxO element, mRNA; actives raise or lower the signal
How it was run: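 HepG2 cells transiently transfected with cis-element-driven reporter units report endogenous FoxO activity. After 24 h chemical exposure, reporter mRNA quantified by RT-PCR, fluorescent labeling, HpaI digestion and capillary electrophoresis; bidirectional fit versus DMSO.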

Paired box protein Pax-6 (Homo sapiens), sequence (P26367 whole entry, looked up): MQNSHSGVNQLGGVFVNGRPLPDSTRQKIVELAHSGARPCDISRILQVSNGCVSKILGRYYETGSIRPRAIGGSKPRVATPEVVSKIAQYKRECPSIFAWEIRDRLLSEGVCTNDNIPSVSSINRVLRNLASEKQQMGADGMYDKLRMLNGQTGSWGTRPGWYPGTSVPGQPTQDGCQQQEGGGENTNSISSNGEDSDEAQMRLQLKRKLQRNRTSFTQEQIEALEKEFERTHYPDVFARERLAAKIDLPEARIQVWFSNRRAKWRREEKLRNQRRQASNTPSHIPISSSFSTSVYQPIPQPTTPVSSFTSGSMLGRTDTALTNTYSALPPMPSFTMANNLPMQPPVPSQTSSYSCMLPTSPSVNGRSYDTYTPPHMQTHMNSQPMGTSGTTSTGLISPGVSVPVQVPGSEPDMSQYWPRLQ
Hepatocyte nuclear factor 6 (Homo sapiens), sequence (Q9UBC0 whole entry, looked up): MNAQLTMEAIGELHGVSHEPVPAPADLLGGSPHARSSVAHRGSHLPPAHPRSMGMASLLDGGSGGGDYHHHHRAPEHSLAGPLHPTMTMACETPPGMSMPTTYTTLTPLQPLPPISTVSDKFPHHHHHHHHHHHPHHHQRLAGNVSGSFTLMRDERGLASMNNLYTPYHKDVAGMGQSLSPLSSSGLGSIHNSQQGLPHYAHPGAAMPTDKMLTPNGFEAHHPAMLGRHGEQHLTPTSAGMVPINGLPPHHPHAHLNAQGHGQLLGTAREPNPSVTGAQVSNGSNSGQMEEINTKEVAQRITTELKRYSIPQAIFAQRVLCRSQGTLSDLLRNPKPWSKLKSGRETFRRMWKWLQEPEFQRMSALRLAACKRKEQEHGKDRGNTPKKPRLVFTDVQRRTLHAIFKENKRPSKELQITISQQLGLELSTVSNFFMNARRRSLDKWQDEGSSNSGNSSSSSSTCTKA
Hypoxia-inducible factor 1-alpha (Homo sapiens), sequence (Q16665 whole entry, looked up): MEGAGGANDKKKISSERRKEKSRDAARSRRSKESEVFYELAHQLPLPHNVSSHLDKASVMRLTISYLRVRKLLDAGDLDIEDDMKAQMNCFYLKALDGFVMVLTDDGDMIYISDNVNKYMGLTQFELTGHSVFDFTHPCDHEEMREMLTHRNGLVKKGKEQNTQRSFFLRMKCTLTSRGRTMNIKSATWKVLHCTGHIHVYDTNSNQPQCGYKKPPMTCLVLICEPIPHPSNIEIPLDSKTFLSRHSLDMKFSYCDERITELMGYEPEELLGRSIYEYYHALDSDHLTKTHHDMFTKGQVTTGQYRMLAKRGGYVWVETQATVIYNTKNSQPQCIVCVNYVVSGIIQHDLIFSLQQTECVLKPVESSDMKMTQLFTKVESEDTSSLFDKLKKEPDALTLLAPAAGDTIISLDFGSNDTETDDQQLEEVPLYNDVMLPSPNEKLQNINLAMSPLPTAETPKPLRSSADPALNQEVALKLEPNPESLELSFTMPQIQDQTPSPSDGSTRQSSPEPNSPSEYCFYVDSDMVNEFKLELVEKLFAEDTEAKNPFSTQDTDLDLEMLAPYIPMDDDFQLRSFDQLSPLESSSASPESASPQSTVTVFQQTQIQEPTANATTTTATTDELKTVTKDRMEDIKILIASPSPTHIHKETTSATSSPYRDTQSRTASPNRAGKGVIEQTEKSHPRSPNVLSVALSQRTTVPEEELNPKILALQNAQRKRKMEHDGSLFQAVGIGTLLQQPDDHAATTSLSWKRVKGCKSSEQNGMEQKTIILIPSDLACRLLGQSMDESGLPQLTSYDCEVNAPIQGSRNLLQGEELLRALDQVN
Hepatocyte nuclear factor 3-beta (Homo sapiens), sequence (Q9Y261 whole entry, looked up): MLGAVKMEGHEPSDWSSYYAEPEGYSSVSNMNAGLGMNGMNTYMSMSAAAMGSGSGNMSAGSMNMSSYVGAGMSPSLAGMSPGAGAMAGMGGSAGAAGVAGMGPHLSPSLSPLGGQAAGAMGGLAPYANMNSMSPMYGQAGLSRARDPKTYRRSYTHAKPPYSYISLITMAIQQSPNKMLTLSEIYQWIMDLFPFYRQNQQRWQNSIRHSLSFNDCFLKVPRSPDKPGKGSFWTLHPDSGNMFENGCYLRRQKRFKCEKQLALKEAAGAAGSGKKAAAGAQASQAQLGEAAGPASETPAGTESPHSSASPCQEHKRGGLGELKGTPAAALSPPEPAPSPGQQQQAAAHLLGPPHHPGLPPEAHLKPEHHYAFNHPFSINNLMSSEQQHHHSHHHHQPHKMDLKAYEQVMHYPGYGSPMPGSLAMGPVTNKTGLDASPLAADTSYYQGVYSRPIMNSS
Heat shock factor protein 1 (Homo sapiens), sequence (Q00613 whole entry, looked up, the tested form may be a part): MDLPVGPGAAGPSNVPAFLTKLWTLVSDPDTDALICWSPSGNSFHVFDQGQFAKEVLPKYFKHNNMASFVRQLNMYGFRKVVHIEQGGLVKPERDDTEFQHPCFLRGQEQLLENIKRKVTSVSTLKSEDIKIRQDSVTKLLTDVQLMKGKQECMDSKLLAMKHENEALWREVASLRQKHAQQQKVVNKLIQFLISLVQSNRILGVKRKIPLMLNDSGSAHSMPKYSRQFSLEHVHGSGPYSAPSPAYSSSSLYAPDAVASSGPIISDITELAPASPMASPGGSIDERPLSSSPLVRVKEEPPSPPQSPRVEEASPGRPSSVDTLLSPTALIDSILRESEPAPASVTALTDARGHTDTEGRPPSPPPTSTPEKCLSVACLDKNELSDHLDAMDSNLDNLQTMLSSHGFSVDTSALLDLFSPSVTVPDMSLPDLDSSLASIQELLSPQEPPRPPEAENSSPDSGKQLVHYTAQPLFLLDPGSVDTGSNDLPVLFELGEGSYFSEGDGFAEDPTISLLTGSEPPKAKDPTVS
Bile acid receptor (Homo sapiens), sequence (Q96RI1 whole entry, looked up): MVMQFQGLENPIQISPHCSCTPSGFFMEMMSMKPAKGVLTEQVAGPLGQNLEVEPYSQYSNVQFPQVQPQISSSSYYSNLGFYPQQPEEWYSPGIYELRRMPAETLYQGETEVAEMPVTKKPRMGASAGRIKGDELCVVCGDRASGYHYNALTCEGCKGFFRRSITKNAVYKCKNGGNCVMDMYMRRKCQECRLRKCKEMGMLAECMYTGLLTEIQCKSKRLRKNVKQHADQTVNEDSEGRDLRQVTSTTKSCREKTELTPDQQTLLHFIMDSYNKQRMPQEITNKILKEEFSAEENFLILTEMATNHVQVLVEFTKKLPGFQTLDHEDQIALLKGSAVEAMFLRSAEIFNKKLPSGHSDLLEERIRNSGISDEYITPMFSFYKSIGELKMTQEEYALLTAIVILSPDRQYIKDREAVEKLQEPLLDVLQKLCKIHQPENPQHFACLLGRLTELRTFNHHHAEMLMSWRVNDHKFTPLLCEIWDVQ

N#Cc1ccccc1Cl
outcome [1]: inactive | outcome [2]: inactive | outcome [3]: inactive | outcome [4]: inactive | outcome [5]: inactive | outcome [6]: inactive | outcome [7]: inactive | outcome [8]: inactive | outcome [9]: inactive | outcome [10]: inactive | outcome [11]: inactive | outcome [12]: inactive | outcome [13]: inactive | AC50 [14]: 26.4 µM (active) | outcome [15]: inactive | outcome [16]: inactive

Brc1ccc(Br)cc1
outcome [1]: inactive | outcome [2]: inactive | outcome [3]: inactive | outcome [4]: inactive | outcome [17]: inactive | outcome [5]: inactive | outcome [6]: inactive | outcome [7]: inactive | outcome [8]: inactive | outcome [9]: inactive | outcome [10]: inactive | outcome [11]: inactive | outcome [12]: inactive | outcome [18]: inactive | outcome [13]: inactive | outcome [14]: inactive | outcome [16]: inactive

CC(C)O.CC(C)O.OCCN(CCO)CCO.OCCN(CCO)CCO.[Ti]
outcome [1]: inactive | outcome [2]: inactive | outcome [19]: inactive | outcome [3]: inactive | outcome [4]: inactive | outcome [6]: inactive | outcome [7]: inactive | outcome [8]: inactive | outcome [9]: inactive | outcome [10]: inactive | outcome [12]: inactive | outcome [18]: inactive | outcome [13]: inactive

Brc1c(Br)c(Br)c(Oc2c(Br)c(Br)c(Br)c(Br)c2Br)c(Br)c1Br
outcome [1]: inactive | outcome [2]: inactive | outcome [3]: inactive | outcome [4]: inactive | outcome [17]: inactive | outcome [5]: inactive | outcome [6]: inactive | outcome [7]: inactive | outcome [8]: inactive | outcome [9]: inactive | outcome [10]: inactive | outcome [11]: inactive | outcome [12]: inactive | outcome [18]: inactive | outcome [13]: inactive | outcome [14]: inactive | outcome [15]: inactive | outcome [16]: inactive

Cc1cc(C)cc(C)c1
outcome [1]: inactive | outcome [2]: inactive | outcome [19]: inactive | outcome [3]: inactive | outcome [4]: inactive | outcome [6]: inactive | outcome [7]: inactive | outcome [8]: inactive | outcome [9]: inactive | outcome [10]: inactive | outcome [11]: inactive | outcome [12]: inactive | outcome [13]: inactive | outcome [14]: inactive | outcome [16]: inactive

CCOc1cc(C=O)ccc1O
outcome [1]: inactive | outcome [2]: inactive | outcome [3]: inactive | outcome [4]: inactive | outcome [5]: inactive | outcome [6]: inactive | outcome [7]: inactive | outcome [9]: inactive | outcome [10]: inactive | outcome [11]: inactive | outcome [12]: inactive | outcome [18]: inactive | outcome [13]: inactive | outcome [14]: inactive | outcome [16]: inactive
